The supplement of paper PMC9925115
Where a name gives a salt, the structure may show the parent alone. ± gives the uncertainty stated by the source.

test system: FLX1; assay: cell viability z-score within plate (CellTiter-Glo), mean of 3 biological replicates; higher = higher viability relative to plate (less growth inhibition); details: 2 µM; time (hr): 120
Description: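 FLX1 fibrolamellar carcinoma cells (DNAJB1-PRKACA fusion), 600 cells/well in 384-well plates, treated with a Selleck kinase inhibitor library (L1200) at 2 uM for 5 days (120 hr); viability by CellTiter-Glo. A z-score was computed within each plate and averaged over three biological replicates.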

| SMILES | cell viability z-score within plate |
| --- | --- |
| C=CCc1ccc(O)c(-c2ccc(O)c(CC=C)c2)c1 [Honokiol] | 0.237 ± 0.16 |
| COc1cc(N2CCC(N(C)C)CC2)ccc1Nc1ncc(Cl)c(Nc2ccccc2P(C)(C)=O)n1 | 0.0333 ± 0.4 |
| COc1ccc2c(Oc3ccc(NC(=O)c4c(C)n(CC(C)(C)O)n(-c5ccccc5)c4=O)nc3)ccnc2c1 | 0.446 ± 0.46 |
| C=CC(=O)Nc1ccc2ncnc(Nc3ccc(OCc4cccc(F)c4)c(Cl)c3)c2c1 | 0.819 ± 0.26 |
| CCOc1ccn(-c2ccc(F)cc2)c(=O)c1C(=O)Nc1ccc(Oc2ccnc(N)c2Cl)c(F)c1 | -0.36 ± 1.2 |
| COc1cc(Nc2ncc3c(n2)-c2ccc(Cl)cc2C(c2c(F)cccc2OC)=NC3)ccc1C(=O)O [Alisertib (MLN8237)] | 0.451 ± 0.63 |
| COc1cc2c(c(OC)c1OC)-c1c(cc3c(c1OC)OCO3)CC(C)C(C)C2 (configuration not stated) [Schisandrin B (Sch B)] | 0.407 ± 0.2 |
| CCN1CCN(Cc2ccc(C(=O)Nc3ccc(C)c(Oc4ccc5c(c4)CC(=O)N5)c3)cc2C(F)(F)F)CC1 | 0.226 ± 0.35 |
| CNC(=O)c1cc(Oc2ccc(NC(=O)Nc3ccc(Cl)c(C(F)(F)F)c3)cc2)ccn1 [Sorafenib Tosylate] | -0.335 ± 0.66 |
| CC(C)c1cnn2c(NCc3ccccc3)cc(NCCCCCCN)nc12 | 0.577 ± 0.3 |
| Oc1ccc(Nc2nc(-c3ccc(Cl)cc3)cs2)cc1 | 0.219 ± 0.2 |
| COc1ccc(S(=O)(=O)N(C(C)=O)c2ccccc2/C=C/c2cc[n+]([O-])cc2)cc1 | 0.21 ± 0.36 |
| CCOc1cc2ncc(C#N)c(Nc3ccc(F)c(Cl)c3)c2cc1NC(=O)/C=C/CN(C)C [Pelitinib (EKB-569)] | -1.38 ± 0.64 |
| CCN1CCN(Cc2ccc(-c3cc4c(N[C@H](C)c5ccccc5)ncnc4[nH]3)cc2)CC1 | 0.278 ± 0.61 |
| CCS(=O)(=O)c1cccc(-c2cc(C(=O)NC3CCN(C)CC3)c(C)c3[nH]c4ncc(C)cc4c23)c1 | 0.278 ± 0.45 |
| N#Cc1c(Oc2ccc(F)c(NC(=O)Cc3cccc(C(F)(F)F)c3)c2)ccc2nc(NC(=O)C3CC3)sc12 | 0.529 ± 0.94 |
| OCCn1cc(-c2cnc3nnn(Cc4ccc5ncccc5c4)c3n2)cn1 | 0.158 ± 1.6 |
| FC(F)c1nc2ccccc2n1-c1nc(N2CCOCC2)nc(N2CCOCC2)n1 | 0.852 ± 0.61 |
| Cc1ccc(NC(=O)c2ccc(CN3CCN(C)CC3)cc2)cc1Nc1nccc(-c2cccnc2)n1 [Imatinib Mesylate (STI571)] | -1.25 ± 0.88 |

| SMILES | cell viability z-score within plate |
| --- | --- |
| C[S+]([O-])c1ccc(-c2nc(-c3ccc(F)cc3)c(-c3ccncc3)[nH]2)cc1 (configuration not stated) | -1.58 ± 1.1 |
| C[C@]1(O)C[C@@H](c2nc(-c3ccc4ccc(-c5ccccc5)nc4c3)c3c(N)nccn32)C1 [Linsitinib (OSI-906)] | 0.624 ± 0.4 |
| CC1(C)CNc2cc(NC(=O)c3cccnc3NCc3ccncc3)ccc21 [Motesanib Diphosphate (AMG-706)] | 0.0691 ± 0.21 |
| Cc1cn(-c2cc(NC(=O)c3ccc(C)c(Nc4nccc(-c5cccnc5)n4)c3)cc(C(F)(F)F)c2)cn1 [Nilotinib (AMN-107)] | 0.322 ± 0.59 |
| Cc1ccc(C(=O)Nc2ccc(CN3CCN(C)CC3)c(C(F)(F)F)c2)cc1C#Cc1cnc2[nH]ncc2c1 [GZD824 Dimesylate] | -0.246 ± 0.26 |
| CC(C)(C)NS(=O)(=O)c1cncc(-c2cc(F)c3nc(N)nn3c2)c1 | 0.16 ± 0.77 |
| O=c1cc(-c2cccc3c2Sc2ccccc2S3)oc(N2CCOCC2)c1 | 0.731 ± 0.28 |
| COc1c(C)c(C(=O)c2ccc(N)c(C(=O)O)c2)n2ccccc12 | 0.661 ± 0.44 |
| Cc1ccc(S(=O)(=O)/C=C/C#N)cc1 | 0.177 ± 0.63 |
| COc1cc2ncnc(Oc3ccc(CC(=O)Nc4cnn(C(C)C)c4)cc3)c2cc1OC | -0.525 ± 0.26 |
| CC1=C(C(=O)Nc2cc3cn[nH]c3cc2F)C(c2ccc(C(F)(F)F)cc2)CC(=O)N1 (configuration not stated) | 1.02 ± 0.74 |
| Clc1ccc(C2(c3ccc(-c4cn[nH]c4)cc3)CCNCC2)cc1 | 0.815 ± 0.24 |
| Nc1nc(N)c(N=O)c(OCC2CCCCC2)n1 | 0.662 ± 0.19 |
| Cc1ccc(C(=O)Nc2ccc(CN3CCN(C)CC3)c(C(F)(F)F)c2)cc1C#Cc1cnc2cccnn12 | -1.09 ± 0.7 |
| Cc1nc(Nc2ncc(C(=O)Nc3c(C)cccc3Cl)s2)cc(N2CCN(CCO)CC2)n1 [Dasatinib] | -1.19 ± 0.2 |
| Cn1cnc2c(F)c(Nc3ccc(Br)cc3F)c(C(=O)NOCCO)cc21 | -0.254 ± 0.15 |
| C[C@@H]1CN(CC(=O)Nc2ccc3c(c2)Cc2cccc(-c4cc(=O)cc(N5CCOCC5)o4)c2S3)C[C@H](C)O1 | 0.915 ± 0.16 |
| Cc1cc(C)c(/C=C2\C(=O)Nc3ccccc32)[nH]1 [Semaxanib (SU5416)] | -1.17 ± 0.77 |
